Compound activity from PubChem BioAssay.
Shiga inhibitor: blocks Shiga toxin action in Vero cells. Vero cells, Shiga toxin protein synthesis inhibition reporter. inhibition, % at 38.7 µM. 290,000 compounds, 9.2% hits; in the data active means inhibition mostly above about 28%, no sharp cut-off; inactive means mostly below about 43%
Pf growth 48h: P. falciparum growth inhibition at 48 hours (one generation); AID 504832; 310,000 compounds, 5.9% hits; P. falciparum luciferase growth in erythrocytes, 48 h; Potency, µM (titrated, usually from 28.7 µM), actives largely listed as inhibitors
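Parasite viability was followed by luminescence of a genomically integrated firefly luciferase. Cultures held 0.1% parasitemia at 2% hematocrit (final), incubated under 5% CO2 at 37 C.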
CHX counter: counter-screen hit for Shiga toxin inhibitors, cycloheximide; cell reporter, cycloheximide protein synthesis inhibition counterscreen; max response, %; 300,000 compounds, 12% hits; AID 2314; in the data active means max response mostly above about 13%, no sharp cut-off; inactive means mostly below about 14%; further: read at 38.3 µM for the half of the compounds with a filed dose
Pf growth 96h: P. falciparum growth inhibition at 96 hours; 320,000 compounds, 6.9% hits; AID 504834; P. falciparum luciferase reporter growth, 96 h; Potency, µM (doses to about 28.7 µM), most hits filed as inhibitors
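Delayed-death screen, second-generation endpoint: infected erythrocytes, 2% hematocrit, 0.05% parasitemia final; 96 hours at 37 C, 5% CO2; luciferase detection reagent; luminescence decrease equals reduced growth.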
Each line names hits and unclear results; the compound was inactive in the other large screens; ! = not confirmed by another sample. Shown are actives, neighbours in structure and some others; about 21% of the full set was active somewhere. Unless noted, the call rests on the fitted dose curve; in most records, active means well fitted inhibition curve with a large enough effect; inconclusive means small, poorly fitted or top-dose-only effect, or another doubt; inactive means no such curve, though single readings can be large or run the other way.

CCC1SC2=NC(C)=C(C(=O)OCCOC)C(/C=C/c3ccccc3OC)N2C1=O (configuration not stated)	Pf growth 48h inconclusive
CCOC(=O)CN1C(=O)/C(=C/c2cccc(Br)c2)Oc2ccccc21	Pf growth 48h inconclusive
N#CC(C#N)=Cc1cnc(N2CCN(c3ccccc3)CC2)s1	none (no result: Pf growth 48h)
CCOc1ccccc1C(=O)NC(C(=O)Nc1cccc(S(N)(=O)=O)c1)C(C)C (configuration not stated)	none
CC(C)C1Oc2ccccc2C(=O)N(CC(=O)c2ccc3c(c2)OCCO3)C1=O (configuration not stated)	Shiga inhibitor 91.5, CHX counter 47.4
CC1Sc2ccc(C(=O)NCc3cccc(C(F)(F)F)c3)cc2NC1=O (configuration not stated)	Pf growth 48h inconclusive (no result: Shiga inhibitor, CHX counter)
C=CCNC(=S)N1CCC(Cc2ccccc2)CC1	Pf growth 48h inconclusive, Pf growth 96h 12µM
CCN(Cc1cccs1)C(=O)CN1CCN(S(=O)(=O)c2ccc3c(c2)OCCCO3)CC1	Pf growth 96h inconclusive (no result: Shiga inhibitor, CHX counter)
CCOc1ccc(NC(=O)N2CCN(c3nc4ccccc4s3)CC2)cc1	Pf growth 48h inconclusive (no result: Pf growth 96h)
O=C(O)c1ccc(C(=O)C(=O)c2ccccc2)cc1	Pf growth 48h inconclusive
O=C1Nc2ccc(Cl)cc2[C@@](C#CC2CC2)(C(F)(F)F)O1	none (no result: Pf growth 48h, Pf growth 96h)
COc1cccc(C(C(=O)NC(C)(C)C)N(Cc2ccc(F)cc2)C(=O)CCC(=O)Nc2cc(C)on2)c1OC (configuration not stated)	Pf growth 48h 13.1µM, Pf growth 96h inconclusive
CC(=O)Nc1c(C(=O)N2CCOCC2)sc2nc3c(cc12)COC(C)(C)C3	Pf growth 96h inconclusive
O=C(O)c1ccc(-c2nnc(-c3ccc([N+](=O)[O-])cc3)o2)cc1	none
COC(=O)/C=c1/sc2n(c1=O)CCN=2	none
Cc1ccc(OCC(O)Cn2c(=N)n(CCN3CCOCC3)c3ccccc32)cc1 (configuration not stated)	Pf growth 48h inconclusive
Cc1ccccc1NC(=O)c1cccc(N2C(=O)C3C4CC(C(Br)C4Br)C3C2=O)c1 (configuration not stated)	Pf growth 96h 9.3µM
CCC(CO)NCc1cc(OC)c(OCC(=O)NCCc2ccccc2)cc1Br (configuration not stated)	Pf growth 48h inconclusive, Pf growth 96h 4.1µM
CC(OC(=O)c1ccco1)C(=O)Nc1ccc(C(F)(F)F)cc1 (configuration not stated)	none (no result: Shiga inhibitor, CHX counter)
O=C(NCc1ccco1)C1CC(c2ccc(F)cc2)=NO1 (configuration not stated)	CHX counter 17
CCOc1ccccc1NC(C)C(=O)NC(=O)NC1CCCCC1 (configuration not stated)	Pf growth 48h inconclusive, Pf growth 96h 13.1µM (no result: Shiga inhibitor, CHX counter)
O=C(Nc1ccc(N2CCOCC2)c(F)c1)c1cccs1	Shiga inhibitor 53, CHX counter 44
COc1ccc(CC(=O)O/N=C(\N)c2ccccn2)cc1OC	Shiga inhibitor 55, CHX counter 35
Nc1nnc(-c2cccnc2)s1	none
CCOc1ccc(NC(=O)c2ccc3nccnc3c2)cc1	CHX counter 51.7 (no result: Pf growth 96h)
O=C(NCc1ccco1)C1CCN(c2nc3ccccc3n2Cc2ccccc2F)CC1	CHX counter 22 (no result: Pf growth 48h)
Cc1cc(C)cc(NC(=O)Nc2ccc3c(c2)CCC3)c1	none
Cc1ccc(S(=O)(=O)NC(CC(C)C)C(=O)Nc2ccncc2)cc1 (configuration not stated)	Pf growth 48h 5.2µM, Pf growth 96h 5.9µM (no result: Shiga inhibitor, CHX counter)
CCOC(=O)c1ccc(CSc2nnc(N)s2)cc1	Shiga inhibitor 92, CHX counter 39
CC(=O)c1ccc(NC(=O)C(C)OC(=O)c2ccc(Br)o2)cc1 (configuration not stated)	none (no result: Shiga inhibitor, CHX counter)
COc1ccccc1CNC(=O)c1ccc(Cl)c(NC2=NC3CS(=O)(=O)CC3S2)c1 (configuration not stated)	none
COc1ccccc1Nc1nnc(SCc2cc(=O)n3ccsc3n2)s1	Pf growth 48h inconclusive, Pf growth 96h 4.65µM
CCOC(=O)c1[nH]c(C)c(C(=O)OCc2ccccc2F)c1C	CHX counter 12
O=c1[nH]c(=S)[nH]c(O)c1N=Nc1ccc2c(c1)OCO2	Shiga inhibitor 46.1, CHX counter 23.5
CCOC(=O)N1CCc2c(sc3nc4n(c(=O)c23)N=C(c2ccc(OC)cc2)CS4)C1	Pf growth 48h 0.465µM, Pf growth 96h inconclusive
C=CCN1C(=Nc2cccnc2)SCC1(O)c1ccc(C)cc1 (configuration not stated)	Pf growth 48h 3.3µM
Cc1cc(Cl)ccc1C(=O)C1CCCN(C(=O)/C=C/c2cnn(C)c2)C1 (configuration not stated)	Pf growth 96h 4.1µM
Cc1nc(-c2ccc(F)cc2)c(CC(=O)N(C)CC(=O)Nc2ccccc2Br)s1	Pf growth 48h 13.1µM, Pf growth 96h inconclusive (no result: Shiga inhibitor, CHX counter)
Cc1c(C(=O)N2c3ccccc3Sc3ccccc32)cccc1[N+](=O)[O-]	Pf growth 48h inconclusive, Pf growth 96h inconclusive
CCOc1ncnc2c1[nH]c1ccccc12	none
COc1ccc(OC)c(C2=NOC(C(=O)NCc3cccs3)C2)c1 (configuration not stated)	Pf growth 96h 0.37µM
Cc1ccc(CN2CCSc3sccc3C2=O)cc1	Pf growth 96h inconclusive
CC(=O)CCc1ccc(OCCCCn2cncn2)cc1	Shiga inhibitor 50.6, CHX counter 19.7
CCCCCCC(=O)N1C/C=C\C(c2ccc(OC)cc2)N(Cc2ccc(F)cc2)C(=O)C1Cc1ccccc1 (configuration not stated)	none (no result: Pf growth 48h, Pf growth 96h)
O=C(NCc1ccccc1CN1CCCC1)c1cccc(S(=O)(=O)N2CCOCC2)c1	Pf growth 96h inconclusive (no result: Shiga inhibitor, CHX counter)
CN1C2CCC1CC(OC(=O)c1c[nH]c3ccccc13)C2 (configuration not stated)	Pf growth 48h 12µM!, Pf growth 96h inconclusive
O=C(O)c1cccc(Nc2nc(Nc3ccccc3)nc(N3CCCC3)n2)c1	none
COc1ccc(C)cc1NC(=O)C/C(C)=N/NC(=O)Cc1cccc2ccccc12	none
O=C(COc1ccccc1)NCC(c1ccco1)N1CCN(c2ccccc2)CC1 (configuration not stated)	none (no result: Shiga inhibitor, CHX counter)
CC1CCN(C(=O)c2ccccc2NS(=O)(=O)c2ccccc2)CC1	Pf growth 96h inconclusive
CC(C)Cc1cc(C(=O)Nc2cccnc2)no1	Shiga inhibitor 111.2, CHX counter 35.4 (no result: Pf growth 48h)
CC(SC1=Nc2ccccc2C2CC=NN12)C(=O)NC1(C#N)CCCCC1 (configuration not stated)	Pf growth 48h inconclusive, Pf growth 96h 8.3µM (no result: Shiga inhibitor, CHX counter)
CC(C)c1ccc(NC(=O)N2CCOCC2)cc1	Shiga inhibitor 62, CHX counter 39
O=C1S/C(=C\c2ccc(N3CCOCC3)o2)C(=O)N1Cc1c(F)cccc1Cl	Pf growth 48h inconclusive, Pf growth 96h 12µM
